Some test systems named below: MDA-MB-435 melanoma; SW-620 colon; HCT-116 colon; KM12 colon; BT-549 breast; MCF7 breast; HCC-2998 colon.
Holding throughout (test): NCI-60 one-dose screen, 48 h (100 = growth as untreated, 0 = no growth, -100 = all killed)
Common to all, as to conditions: 10 µM

In PubChem BioAssay (NCI) one finds growth data, which are given here for 34 compounds.

The panel holds about 83,000 compounds, 20% with a hit somewhere; the sample as a whole holds those more often.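 Negative percent growth values reflect cell death: -40 means 40% of the cells present at the start died, and -100 means all died.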 Values without a mark were called inactive. The source made the active and inactive calls. Rule for the calls: active = growth percent below 10; inactive = the rest.

Take `CN(C)CCNC(=O)c1cccn2c(=O)c3cc4ccccc4cc3nc12`: the growth was -68.6% (active) in the experiment on MDA-MB-435 melanoma, -11.9% (active) in the experiment with SW-620 colon, -41% (active) in the experiment on HCT-116 colon and -10.2% (active) with KM12 colon.

Take `COC(=O)c1ccc(=O)oc1`: the growth in the experiment on BT-549 breast was 104%; in the experiment with MDA-MB-435 melanoma it was 106%; in the experiment on HCT-116 colon, 97.7%; in the experiment with KM12 colon, 104%.

With `CCN(CCCCCCN1CC(=O)N(CCCCCCN(CC)Cc2ccccc2OC)CC1=O)Cc1ccccc1OC`, the growth is 87.8% in the experiment on BT-549 breast, 85.9% with MDA-MB-435 melanoma, 37.6% in the experiment on HCT-116 colon and 65.5% in the experiment with KM12 colon.

Regarding `O=C(Nc1ccncc1)C(=O)c1cn(S(=O)(=O)c2cc(Cl)cc(Cl)c2)c2ccccc12`, the growth in the experiment with MDA-MB-435 melanoma is 8.83% (active); with SW-620 colon, 64.9%; in the experiment with MCF7 breast, 43.9%; in the experiment on HCT-116 colon, 51.4%; with HCC-2998 colon, 65.7%; in the experiment on KM12 colon, 55.3%.

Turning to `Cc1cc(C)c(CCc2cc(C)c(C)cc2C)cc1C`, the growth with MDA-MB-435 melanoma is 98%; with SW-620 colon it was 105%; with MCF7 breast, 105%; in the experiment with KM12 colon, 106%.

Regarding `CC/C(C)=C(\C)C(=O)O`, the growth was 99.1% with MDA-MB-435 melanoma; 105% with SW-620 colon; 98.6% with MCF7 breast; 109% in the experiment with HCT-116 colon; 108% in the experiment on HCC-2998 colon; 103% in the experiment with KM12 colon.

On to `CCOC(=O)CNC(=O)CCCCSc1ncnc2nc[nH]c12`, for which the growth is 110% with MDA-MB-435 melanoma; 107% in the experiment with SW-620 colon; 91.9% with MCF7 breast; 101% in the experiment with HCT-116 colon; 108% in the experiment with KM12 colon.

As to `Cc1cs/c(=N\NC(=O)c2cc(-c3cc4ccccc4o3)nn2-c2ccccc2)n1-c1ccccc1`, the growth with MDA-MB-435 melanoma was 102%; in the experiment on SW-620 colon it was 93.4%; in the experiment with MCF7 breast it was 73.4%; in the experiment on HCT-116 colon, 83%; with KM12 colon it was 98.6%.

With `COc1ccc2c(c1)[n+]([O-])c(C#N)c(NC(=O)c1ccco1)[n+]2[O-]`, the growth in the experiment on MDA-MB-435 melanoma is 104%; in the experiment with SW-620 colon, 108%; with MCF7 breast, 90.8%; in the experiment with HCT-116 colon it was 99.9%; with KM12 colon, 105%.

`CC1(O)CCC2CC3OC3(C)CCC3OC3(C)CCC1C2(C)C` (stereo not given): the growth with MDA-MB-435 melanoma was 107%; with SW-620 colon, 99.6%; in the experiment on MCF7 breast, 103%; in the experiment on HCT-116 colon it was 100%; in the experiment with KM12 colon, 111%.

Take `Fc1ccc2nc(-c3nc(-c4ccccc4)n4ccccc34)[nH]c2c1`: the growth is -19.4% (active) in the experiment with MDA-MB-435 melanoma; 26.5% in the experiment on SW-620 colon; -12.6% (active) in the experiment with MCF7 breast; -31.2% (active) in the experiment with HCT-116 colon; 29.2% in the experiment on HCC-2998 colon.

With `N#Cc1cc(-c2cc3ccccc3o2)oc1N`, the growth was 5.63% (active) in the experiment with MDA-MB-435 melanoma; 12% in the experiment on SW-620 colon; 22.9% with MCF7 breast; 8.05% (active) in the experiment with HCT-116 colon; 0.443% (active) with KM12 colon.

With `CCN(CCCCCCCCCCN1CC(=O)N(CCCCCCCCCCN(CC)Cc2ccccc2OC)CC1=O)Cc1ccccc1OC`, the growth in the experiment on BT-549 breast was -50.7% (active); in the experiment on MDA-MB-435 melanoma, -72% (active); with MCF7 breast, -89.2% (active); in the experiment on HCT-116 colon, -95.2% (active); in the experiment with KM12 colon, -76.2% (active).

Consider `O=[N+]([O-])c1cccc(-c2ncc(-c3ccc(Cl)cc3Cl)[nH]2)c1`, for which the growth is 76.5% with MDA-MB-435 melanoma; -88% (active) with SW-620 colon; -8.38% (active) in the experiment on MCF7 breast; 13.5% in the experiment on HCT-116 colon; 58.1% with HCC-2998 colon; 15.7% with KM12 colon.

Consider `Clc1nc(Cl)c2c(ncn2C/C=C\Cn2cnc3c(Cl)nc(Cl)nc32)n1`, for which the growth with MDA-MB-435 melanoma was -44.9% (active); with SW-620 colon, -92.2% (active); with MCF7 breast, -1.6% (active); with HCT-116 colon, -15.4% (active); in the experiment on KM12 colon, -94.5% (active).

`COc1ccc2c(c1)sc1nc(-c3ccccc3)c(-c3ccsc3)n12`: the growth in the experiment with MDA-MB-435 melanoma was -39.6% (active); with SW-620 colon it was 19.4%; in the experiment on MCF7 breast, 13.5%; in the experiment on HCT-116 colon it was 30.8%; in the experiment with HCC-2998 colon it was 11.6%; in the experiment with KM12 colon it was 19.4%.

Turning to `CCN1CCC(CCOC)(CN2c3ccccc3Sc3ccc(Cl)cc32)C1` (stereo not given), the growth with MDA-MB-435 melanoma is 10.9%; in the experiment on SW-620 colon it was 54%; in the experiment on MCF7 breast it was 22.9%; with HCT-116 colon it was 28.8%; in the experiment on HCC-2998 colon, 40.5%; in the experiment on KM12 colon it was 29.8%.

Regarding `O=C(Nc1ccc(Cl)c(Cl)c1)Nc1c(Oc2ccc(Cl)c(Cl)c2)ccc(Cl)c1S(=O)(=O)O`, the growth in the experiment with MDA-MB-435 melanoma is -31.4% (active); in the experiment on SW-620 colon, 23.6%; in the experiment on MCF7 breast it was 24.6%; with HCT-116 colon, 23.5%; in the experiment with HCC-2998 colon, 25.2%; in the experiment on KM12 colon, 33.2%.

Take `COc1cc(CNc2ccccc2C(=O)N2CCN(C(=O)c3cc(-c4cc(OC)c(OC)c(OC)c4)n4nc(-c5ccccc5)cc4n3)CC2)cc(OC)c1OC`: the growth in the experiment with MDA-MB-435 melanoma was -47.6% (active); in the experiment with SW-620 colon it was 26.3%; in the experiment on MCF7 breast it was 6.61% (active); with HCT-116 colon, 21.6%; in the experiment on HCC-2998 colon, 40.3%; with KM12 colon it was 17.8%.

As to `COc1ccccc1CNCCN1C(=O)c2ccc3c4c(ccc(c24)C1=O)C(=O)N(CCNCc1ccccc1OC)C3=O`, the growth in the experiment with BT-549 breast is -94% (active); with MDA-MB-435 melanoma, -80.2% (active); in the experiment with MCF7 breast, -69.2% (active); with KM12 colon, -96.6% (active).

For `COc1cc([C@@H]2c3cc4c(cc3C(Br)[C@H]3COC(=O)[C@H]23)OCO4)cc(OC)c1OC` (stereo not given in full), the growth was -12.7% (active) in the experiment with BT-549 breast, -42% (active) in the experiment on MDA-MB-435 melanoma, -10.4% (active) in the experiment with MCF7 breast and -81.3% (active) in the experiment on KM12 colon.

For `CCCCCCCCCCCC[n+]1ccc(C(N)=O)cc1`, the growth with MDA-MB-435 melanoma is 33.6%; in the experiment on SW-620 colon, 23.6%; with MCF7 breast, 40.2%; with HCT-116 colon it was 25.6%; in the experiment on HCC-2998 colon, 25.8%; in the experiment on KM12 colon it was -47% (active).

In the case of `Nc1ccn(C2CC(O)C(CO)O2)c(=O)n1` (stereo not given), the growth in the experiment on MDA-MB-435 melanoma is 107%; in the experiment on SW-620 colon, 113%; in the experiment with HCC-2998 colon, 2.98% (active); in the experiment with KM12 colon, 110%.

On to `COc1cc2nc(Nc3cccc(C(=O)O)c3)nc(N)c2cc1OC`, for which the growth in the experiment with MDA-MB-435 melanoma is 107%; with SW-620 colon it was 96.3%; with MCF7 breast, 97.8%; in the experiment with HCT-116 colon, -100% (active); in the experiment on HCC-2998 colon, 135%; in the experiment with KM12 colon it was 108%.

Take `COc1cc2c(cc1OCCCN1CCN(c3ncnc4ccccc34)CC1)N=CC1CCCN1C2=O` (stereo not given): the growth with MDA-MB-435 melanoma is -67.8% (active); in the experiment on SW-620 colon, -24% (active); with MCF7 breast it was -17.4% (active); in the experiment on HCT-116 colon, 11.7%; in the experiment with KM12 colon, -24.8% (active).

Regarding `CS(=O)(=O)Nc1ccc(Nc2c3ccccc3nc3cc(N)ccc23)cc1`, the growth is 53.6% in the experiment with MDA-MB-435 melanoma; 39.8% in the experiment with SW-620 colon; 6.57% (active) in the experiment on MCF7 breast; 28% in the experiment with HCT-116 colon; 35.2% in the experiment with HCC-2998 colon; 5.56% (active) with KM12 colon.

As to `COc1cc2c(cc1OCCCCCCN1CCN(CC(=O)Nc3ccc(Cl)cc3C(=O)c3ccccc3Cl)CC1)N=CC1CCCN1C2=O` (stereo not given), the growth is -81.2% (active) in the experiment on MDA-MB-435 melanoma; -83.6% (active) in the experiment on SW-620 colon; -7.24% (active) in the experiment on MCF7 breast; -42.3% (active) with HCT-116 colon; -75.9% (active) in the experiment on KM12 colon.

Turning to `CNc1ccc(CSc2ccc(C)cc2)cc1`, the growth is 85.2% with MDA-MB-435 melanoma; 93.7% in the experiment on SW-620 colon; 77% with MCF7 breast; 93.6% in the experiment with HCT-116 colon; 94% in the experiment with HCC-2998 colon; 62.4% with KM12 colon.

Consider `COc1ccc(/C=C/C(=O)Nc2ccc(-c3nc4ccc(OC)cc4s3)cc2)cc1`, for which the growth with MDA-MB-435 melanoma was 102%; with SW-620 colon, 114%; in the experiment on MCF7 breast, 85.3%; with HCT-116 colon, 105%; in the experiment on HCC-2998 colon it was 110%; in the experiment on KM12 colon, 111%.

As for `COc1cc(C)ccc1C(=O)c1ccc(C)cc1OC`, the growth was -69.8% (active) with MDA-MB-435 melanoma; 10.1% with SW-620 colon; 21.1% with MCF7 breast; 24.8% in the experiment with HCT-116 colon; 40% in the experiment with HCC-2998 colon; 22.1% in the experiment on KM12 colon.

`CC[C@H]1CCC/C=C/[C@@H]2C[C@H](O)C[C@H]2[C@H](O)/C=C/C(=O)O1`: the growth in the experiment with MDA-MB-435 melanoma was 5.71% (active); in the experiment on SW-620 colon it was -69% (active); in the experiment on MCF7 breast, -73% (active); in the experiment with HCT-116 colon it was -67.8% (active); in the experiment with HCC-2998 colon, -65.8% (active); in the experiment on KM12 colon, -70.5% (active).

For the compound `CCCCCCCC(C)NCCO` (stereo not given), the growth in the experiment on MDA-MB-435 melanoma is 97.6%; in the experiment on SW-620 colon it was 106%; with MCF7 breast it was 97.9%; in the experiment with HCT-116 colon, 111%; in the experiment on HCC-2998 colon it was 105%; with KM12 colon it was 102%.

On to `O=[N+]([O-])c1cccc(N=Cc2ccc3c(c2)OCO3)c1`, for which the growth in the experiment on MDA-MB-435 melanoma was 102%; in the experiment on SW-620 colon it was 108%; in the experiment with MCF7 breast it was 103%; with HCT-116 colon it was 106%; with HCC-2998 colon it was 98.3%; in the experiment with KM12 colon, 112%.

Turning to `O=C(Nc1ccncc1)C(=O)c1cn(S(=O)(=O)c2cccc3ccccc23)c2ccccc12`, the growth was -7.64% (active) in the experiment on MDA-MB-435 melanoma; 71.4% in the experiment on SW-620 colon; 52.3% in the experiment on MCF7 breast; 45.8% with HCT-116 colon; 64.8% in the experiment on HCC-2998 colon; 55% in the experiment on KM12 colon.
